Results published in the supplement of paper PMC10338343.
± gives the standard deviation.

system: EfPiwi piRISC loaded with L1MC piRNA (26 nt); experiment: pre-steady-state target cleavage rate (min^-1); auxiliary factor: 500 nM Ephydatia muelleri Gtsf1; guide: L1MC piRNA 5'p-UAACUAAAUACUAUGCAAGCUGUAGG; MIWI and MILI are mouse PIWI proteins and EfPiwi is from a freshwater sponge; tags in brackets are library labels; higher = faster piRNA-guided slicing of the target
Method in brief: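 A transcribed, DNA-blocked target RNA library […] was incubated at 33 °C for 0–8 or 0–960 min with 1 nM active affinity-purified piRISC carrying one synthetic guide, in HEPES–potassium acetate buffer with or without 500 nM GTSF1 partner protein. Uncleaved targets were then sequenced and normalised to depth and to weakly complementary targets. Data from three trials were pooled, with k3 capped at 0.0001 min^-1, and a burst-and-steady-state fit yielded the pre-steady-state cleavage rate.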

UCCUGGAACAGCUUGCAUAGUAUCUAGUUA and UCCUGGUACAGCUUGCAUAGUAUUUAGUCA are within error of each other in “pre-steady-state target cleavage rate” value: 0.0068 ± 0.0027 for the first, 0.00545 ± 0.0021 for the second.

UCCUGGAUGAGCUUGCAUAGUAUUUAGUA and UCCUGGAUGUGACUUGCAUAGUAUUUAGUUA are within error of each other in “pre-steady-state target cleavage rate” value: 0.00405 ± 0.0032 for the first, 0.00497 ± 0.0028 for the second.

Compared with UCCUGGAUCAGCUACCAUAGUAUUUAGUUA, UCCUGGAUCAGCUUGCAUAGUAUUUAUGUUA is higher in “pre-steady-state target cleavage rate” value: 0.00516 ± 0.0032 for the first, 0.0559 ± 0.02 for the second.

UCCUGCUACAGCUUGCAUAGUUUUUAGUUA and UCCUGGAUCAGCUUGCAUAGUAUUUGGUUA are within error of each other in “pre-steady-state target cleavage rate” value: 0.00538 ± 0.0021 for the first, 0.00498 ± 0.002 for the second.

Going from UCCUGGAUCAGGUUGCAUAGUAUAUAGUUA to “UCCUGCUACAGCUUGCAUAGUAUUUAGUUU [g2:g25:cont:t1U]”, the “pre-steady-state target cleavage rate” value rises from 0.00644 ± 0.0033 to 0.158 ± 0.042.

Compared with UCCUGGAACAGGUUGCAUAGUAUUUUGUUA, UCCUCCUACAGCUCUGCAUAGUAUUUAGUUA is higher in “pre-steady-state target cleavage rate” value: 0.00366 ± 0.0015 for the first, 0.0445 ± 0.014 for the second.

Compared with UCCUCGUACAGCUUGCAUAGUAUUUAGUUA, UCCUGGAACAGCAUGGAUAGUAUUUAGUUA is lower in “pre-steady-state target cleavage rate” value: 0.163 ± 0.036 for the first, 0.00527 ± 0.0017 for the second.

UCCUGGUACAGCUUGCAUAGUACUUAGUUA and UCCUGGAUGUGCUUGCAUAGUAUUUAGUCA are within error of each other in “pre-steady-state target cleavage rate” value: 0.00275 ± 0.0022 for the first, 0.00263 ± 0.0019 for the second.
